In ChEMBL document CHEMBL4513216, “Probing the Open Global Health Chemical Diversity Library for Multistage-Active Starting Points for Next-Generation Antimalarials” (ACS Infect Dis, 2020):
The campaign covered roughly 69,000 compounds. About 8,600 (12%) showed an effect of 50% or more. The full list was thinned out, with strong results kept by preference.

Each compound was assayed on Plasmodium berghei (assay: Screen against P. berghei liver stage (PbLuc), transformed with Luciferase, at 10uM). Conditions: tested at 10 uM.
Assay type: functional, HepG2

**Q.** `CCc1noc(-c2cccc(C(=O)O)c2)n1` was tested. Which INHIBITION did it give?
**A.** -30%

**Q.** Which INHIBITION does the source give for `O=C(c1cccnc1N1CCCCC1)N1CCCC(n2cccn2)C1` (configuration not stated) here?
**A.** -11.9%

**Q.** `CS(=O)(=O)N1CCC(O)(Cn2c(C3CC3)nc3ccccc3c2=O)CC1` was tested. Which INHIBITION did it give?
**A.** 38.1%

**Q.** Which INHIBITION does the source give for `CCS(=O)(=O)CC(=O)NC(C)c1ccc(F)cc1F` (configuration not stated) here?
**A.** 47.5%

**Q.** `CC(C)(C)CC(=O)NS(=O)(=O)c1ccc(C#N)cc1C(F)(F)F` was tested. Which INHIBITION did it give?
**A.** 19.2%

**Q.** For `COc1ccc2oc(C(C)NC(=O)NCC(C)(C)C(N)=O)c(C)c2c1` (configuration not stated), which INHIBITION is on record?
**A.** 42.3%

**Q.** For `CCOc1c(F)cccc1C(=O)N(CC)C(C)c1cccnc1` (configuration not stated), which INHIBITION is on record?
**A.** 43.1%

**Q.** `Cc1nc2cc(C3CCN(Cc4ccccc4F)C3)nn2c(O)c1C` (configuration not stated) was tested. Which INHIBITION did it give?
**A.** 61.7%

**Q.** For `O=C(c1cnc2[nH]c(=O)[nH]c(=O)c2c1)N1CCCC1C1CCCCC1` (configuration not stated), which INHIBITION is on record?
**A.** -1.35%

**Q.** With `NC1CCc2nc(-c3cccnc3)nc(Nc3ccc(F)cc3)c2C1` (configuration not stated) as the compound, how does the INHIBITION read?
**A.** 63.85%

**Q.** With `Cc1cnc(CN2CCN(c3nc(C)cs3)C(C)C2)cn1` (configuration not stated) as the compound, how does the INHIBITION read?
**A.** 78.8%

**Q.** How did the INHIBITION turn out when `OC1(CN2CCCCC2)CCN(c2nccc(C(F)(F)F)n2)C1` (configuration not stated) was run?
**A.** 46.7%

**Q.** For `Cn1cc(C(=O)Nc2ccc(CC(=O)NC3CC3)cc2)nn1`, which INHIBITION is on record?
**A.** 11.3%

**Q.** With `O=C(C1CCOC1)N1CCC(OCc2ccccc2)CC1` (configuration not stated) as the compound, how does the INHIBITION read?
**A.** 33.9%

**Q.** How did the INHIBITION turn out when `Cc1ccccc1OCCC(=O)OC(C)C(=O)Nc1sccc1C(N)=O` (configuration not stated) was run?
**A.** 45.1%

**Q.** With `COc1ccccc1C1CC(=O)Nc2nc(N3CCCCC3)sc21` (configuration not stated) as the compound, how does the INHIBITION read?
**A.** 15.1%

**Q.** How did the INHIBITION turn out when `CC(=O)N1CCN([C@@H]2CN(C(=O)c3ccccc3)C[C@H]2O)CC1` was run?
**A.** 11.8%

**Q.** How did the INHIBITION turn out when `CSCc1cc(F)ccc1CNCc1ncc[nH]1` was run?
**A.** 63.3%

**Q.** For `O=C(NCC1CC1)C1=NOC2(CCN(S(=O)(=O)c3ccc(F)cc3)C2)C1` (configuration not stated), which INHIBITION is on record?
**A.** -19.1%

**Q.** How did the INHIBITION turn out when `CCOC(=O)C1CCN(c2nccc(-n3nc(C)cc3C)n2)CC1` was run?
**A.** -79.8%

**Q.** `CC(C)CCN1C2(CCN(C(=O)N(C)C)C2)c2ccccc2S1(=O)=O` (configuration not stated) was tested. Which INHIBITION did it give?
**A.** 6.55%

**Q.** For `CCNC(=O)[C@@H]1C[C@@H](NC(=O)Cc2ccccn2)CN1CCCSC`, which INHIBITION is on record?
**A.** 41.8%

**Q.** Which INHIBITION does the source give for `Cc1cccc(NC(=O)N2CCC(CO)(Nc3ccccc3)CC2)c1` here?
**A.** -15.96%

**Q.** For `CCN(CC)C(CNC(=O)c1ccc(-n2cncn2)cc1)c1ccsc1` (configuration not stated), which INHIBITION is on record?
**A.** -2.46%

**Q.** Which INHIBITION does the source give for `CSCC(C)(O)CNC(=O)c1cc(Br)ccc1Cl` (configuration not stated) here?
**A.** 55.4%

**Q.** With `Cc1ccc(CN(C)C(C(=O)O)c2ccc3c(c2)OCO3)o1` (configuration not stated) as the compound, how does the INHIBITION read?
**A.** 8.51%

**Q.** `CC(C)NC(=O)N1CCCC(Cn2cc(-c3ccc(F)cc3)nn2)C1` (configuration not stated) was tested. Which INHIBITION did it give?
**A.** 38.5%

**Q.** How did the INHIBITION turn out when `CCCn1cc(CN2CCCC2c2nccc(CN(C)C)n2)cn1` (configuration not stated) was run?
**A.** 25.6%

**Q.** For `Cn1ccnc1CN1CCCN(C(=O)CC(C2CC2)C2CC2)CC1`, which INHIBITION is on record?
**A.** 50.3%

**Q.** `CC(C)(C)OC(=O)NC(C)(C(N)=O)c1cccc(Cl)c1` (configuration not stated) was tested. Which INHIBITION did it give?
**A.** 65.6%

**Q.** For `Cc1noc(-c2ccc(N3CCC(C(=O)N4CCCC4)CC3)nc2)n1`, which INHIBITION is on record?
**A.** 76.7%

**Q.** Which INHIBITION does the source give for `CN(C)CCCN(C)C1CCN(c2cccc(-c3cscn3)c2)CC1` here?
**A.** 52.2%

**Q.** For `Cc1ccc(Cl)c(C)c1NC(=O)N1CCCN(Cc2ccccn2)CC1`, which INHIBITION is on record?
**A.** 46.3%

**Q.** `O=c1c(NCCc2ccc(O)cc2)c(NCc2ccccn2)c1=O` was tested. Which INHIBITION did it give?
**A.** 23.7%

**Q.** Which INHIBITION does the source give for `Cc1nn(C)c(C)c1CC(=O)N1CCc2nnc(N(C)C)cc2C1` here?
**A.** 42.65%

**Q.** With `CNC(=O)C1CCC(NC(=O)c2cc(C3CC3)n(C(C)(C)C)n2)CC1` (configuration not stated) as the compound, how does the INHIBITION read?
**A.** 15.4%

**Q.** How did the INHIBITION turn out when `COc1ccc(CNCc2ccc(N3CCCCC3)nc2)cc1OC` was run?
**A.** 52.7%

**Q.** With `CCOc1ccc2[nH]c(=O)c(CN3CCC(O)CC3)cc2c1` as the compound, how does the INHIBITION read?
**A.** 20.2%

**Q.** How did the INHIBITION turn out when `COC1CC2(CCN(Cc3nccn3C)CC2)C1` was run?
**A.** -43.1%

**Q.** `CC(C)NC(=O)CN1CCCNCC1` was tested. Which INHIBITION did it give?
**A.** 3.77%

**Q.** With `Nc1ccnn1C1CCN(Cc2ccccc2)C1` (configuration not stated) as the compound, how does the INHIBITION read?
**A.** 43.1%

**Q.** For `Cc1nc(C)n(CC2CCCN(CC(=O)Nc3nncs3)C2)n1` (configuration not stated), which INHIBITION is on record?
**A.** 12.4%

**Q.** For `Cc1ccccc1C(C)NC(=O)CSCC#N` (configuration not stated), which INHIBITION is on record?
**A.** 31.9%

**Q.** For `Cc1noc(C2CCN(C(=O)CCCNc3ncccn3)CC2)n1`, which INHIBITION is on record?
**A.** 18.4%

**Q.** For `Cc1cc(C(F)(F)F)nc(CNC(=O)CCC2CCCCN2C)n1` (configuration not stated), which INHIBITION is on record?
**A.** 38.7%

**Q.** Which INHIBITION does the source give for `Cc1ccc(S(=O)(=O)N2CCC(Cn3cc(C(C)(C)N)nn3)CC2)s1` here?
**A.** 61.8%

**Q.** With `CCn1ncc(CNc2[nH]cnc3nncc2-3)c1C` as the compound, how does the INHIBITION read?
**A.** 25.3%

**Q.** For `CNC(=O)[C@@H]1[C@@H](c2ccccc2)CN2CCN(Cc3ccccn3)C[C@H]12`, which INHIBITION is on record?
**A.** 20%

**Q.** Which INHIBITION does the source give for `CN(Cc1cnc2ccccc2c1)C(=O)C(c1ccccc1F)N(C)C` (configuration not stated) here?
**A.** 4.64%

**Q.** For `O=C(c1ccc(=O)[nH]n1)N1CCC(CN2CCOCC2)CC1`, which INHIBITION is on record?
**A.** -40.5%

**Q.** Which INHIBITION does the source give for `CCCn1ncc2c(C(=O)NC(C)Cn3cccn3)cc(C3CC3)nc21` (configuration not stated) here?
**A.** -24.1%

**Q.** For `CC(C)Cc1cc(C(=O)NCCc2ccc(S(C)(=O)=O)cc2)[nH]n1`, which INHIBITION is on record?
**A.** 8.69%

**Q.** Which INHIBITION does the source give for `CN1CCC2(CCN(S(=O)(=O)c3ccc(-c4cnco4)s3)CC2)C1` here?
**A.** 28.4%

**Q.** For `c1cnc2[nH]c(C3CCNCC3)c(CN3CCOCC3)c2c1`, which INHIBITION is on record?
**A.** 6.32%

**Q.** `c1cc2c(cc1CN1CC[C@H]3[C@H]1CCN3CC1CC1)OCO2` was tested. Which INHIBITION did it give?
**A.** 6.27%

**Q.** For `O=C(Nc1cccnc1)[C@H]1C[C@H]2CN(C(=O)NC3CCCC3)C[C@@H]1O2`, which INHIBITION is on record?
**A.** 9.67%

**Q.** How did the INHIBITION turn out when `Cc1ccc(C(C)(C)CNC(=O)NC(C)Cn2cncn2)cc1` (configuration not stated) was run?
**A.** 61.1%

**Q.** With `O=C(NCc1cc[nH]n1)NCC(O)c1ccc(F)c(F)c1` (configuration not stated) as the compound, how does the INHIBITION read?
**A.** -48.4%

**Q.** Which INHIBITION does the source give for `Cc1nc(C)n(C2CCCN(C(=O)c3csnn3)C2)n1` (configuration not stated) here?
**A.** 11.6%

**Q.** How did the INHIBITION turn out when `CCN(Cc1ccc(C(C)=O)cc1)CC1CCOCC1` was run?
**A.** 14.6%

**Q.** Which INHIBITION does the source give for `Cc1ccc(C)n1-c1ccsc1C(=O)NCC(=O)N1CCCC1` here?
**A.** -7.7%

**Q.** How did the INHIBITION turn out when `O=C(c1ccc(-n2cccn2)c(F)c1)N1CCCN2CCCC2C1` (configuration not stated) was run?
**A.** 49.1%
